# Bioassay records (PubChem)
# mHTT CaM bind: mHTT-calmodulin interaction abrogation; P42858; AID 1671202; hit rate 3.6% among 190,000; inhibition, % at 15 µM; AlphaScreen His-mHTT/GST-CaM binding, luminescence
# Pf apPOL block: Pf-apPOL DNA polymerase inhibition; Recombinant Pf-apPOL, molecular beacon fluorescence, 1.5 h; hit rate 0.25% among 210,000; inhibition, % at 10 µM
# Numbers stand for hits; 0 = inactive; - = not tested or not shown; ! = not confirmed by another sample. Shown is part of a subset that was picked to be rich in hits. Rule as the data show it: active = inhibition above about 50%; inactive = the rest.
SMILES,mHTT CaM bind,Pf apPOL block
COc1cccc(C(C)NC(=O)C2CCN(Cc3cn(C)c4ccccc34)CC2)c1 (stereo unspecified),0,0
CN1CCN(C(=O)c2cnc(-c3ccccc3)nc2N2CCSCC2)CC1,97.2,0
O=[N+]([O-])c1ccc(Sc2cccc3cccnc23)c2ncccc12,0,0
CC(=O)Nc1ccc2c(c1)OCCO2,-,0
O=C(NCc1cccc(Cl)c1)c1cccnc1N1CCNC(c2ccccc2)C1 (stereo unspecified),0,0
O=[N+]([O-])c1ccc(C2CNC(c3ccccc3)O2)cc1 (stereo unspecified),0,0
O=C(NCC1CN(c2ccc(Cl)c(Cl)c2)C(=O)O1)c1cccs1 (stereo unspecified),0,0
COc1cccc(NC(=O)c2cc(C)n3nccc3n2)c1,0,0
COc1ccc(C2C(C(=O)Nc3cccc(C)n3)c3cc(OC)c(OC)cc3C(=O)N2C)cc1 (stereo unspecified),0,0
COc1ccc(C2=NOC(C(=O)Nc3cc(C)ccc3O)C2)cc1 (stereo unspecified),0,0
CSc1nnc(-c2nn(C)c3c2CN(C(=O)Cc2ccccc2C)CC3)n1C,0,0
CCOc1ccc(C2=CC(c3ccc(OC(F)F)cc3)n3nnnc3N2)cc1Cl (stereo unspecified),0,0
Cc1cc(-c2nnc(COc3cc(C)c(Cl)c(C)c3)o2)ccc1[N+](=O)[O-],-,0
CC(=O)Nc1nc(C)c(-c2csc(Nc3ccc([N+](=O)[O-])cc3)n2)s1,0,0
COCCCNc1c(-c2ccc(O)cc2)nc2sc3ccccc3n12,0,0
COc1ccc(CNC(=O)c2cnn3c2NC(c2ccc(OC)cc2)CC3C(F)(F)F)cc1 (stereo unspecified),0,0
COc1ccc(-n2nc(C(=O)NCC(=O)Nc3ccc(F)cc3)c3ccccc3c2=O)c(OC)c1,88,0
Cc1ccc(S(=O)(=O)N(CC(=O)NCc2cccnc2)Cc2ccc(Cl)c(Cl)c2)cc1,54.0!,0
Cc1ccc(C(=O)CCC(=O)Nc2cccc(Cl)c2Cl)cc1,0,0
COc1ccc(C2Oc3c(OC)cccc3C3CC(c4ccc(C)o4)=NN32)cc1OC (stereo unspecified),51,0
Cc1ccc(NC(=O)Cn2[nH]c3c(cnc4ccc(F)cc43)c2=O)cc1C,0,0
COc1ccc(OC)c(NC(=O)c2c(NCc3ccncc3)sc3c2CCC(C)C3)c1 (stereo unspecified),72,0
Cn1nc(-c2nc(C3CC3)no2)c2c1CCN(C(=O)c1ccccc1Br)C2,0,0
Cc1ccc(-c2cc(C(=O)Nc3cccnc3)c3ccccc3n2)o1,0,0
COc1ccc(Cl)cc1NC(=O)CSc1nnc(-c2ccc(=O)n(C)c2)n1C,0,0
SMILES,mHTT CaM bind,Pf apPOL block
Cc1ccc(C2=NC(=O)/C(=C/c3sccc3C)S2)cc1,53,0
Cc1c(Cl)cccc1S(=O)(=O)NCC(O)c1ccc(C(F)(F)F)cc1 (stereo unspecified),68.0,0
CCCCn1c(=N)n(CC(O)COc2ccc(Cl)cc2)c2ccccc21 (stereo unspecified),0,0
O=C1NC(=Nc2ccccc2Cl)S/C1=C/c1ccc([N+](=O)[O-])cc1,0,0
Cc1ccc(NC(=O)Cc2nc(-c3ccccn3)n[nH]2)cc1F,69.1,0
CCCn1c(C(=O)N2CCOCC2)cc2sc(Br)cc21,0,0
COc1cccc(C2=NN3C(C2)c2cccc(OC)c2OC3c2cc(OC)c(OC)c(OC)c2)c1 (stereo unspecified),0,0
O=C(Cc1ccc(Cl)cc1)N1CCCCC1CCN1CCCCCC1 (stereo unspecified),0,0
O=C(/C=C/c1ccco1)Nc1c2c(nn1-c1ccc([N+](=O)[O-])cc1)CSC2,98.0,0
CC/C(O)=C(/C#N)c1nc2ccccc2[nH]1,0,0
COc1ccc(C2=NN(C(=O)c3ccccc3Cl)C(c3cccc([N+](=O)[O-])c3)C2)cc1 (stereo unspecified),0,0
O=C1/C(=C/c2ccc(Br)o2)CC/C1=C\c1ccc(Br)o1,96,0
COc1ccc(C(CCN2CCCC(C)C2)c2c(OC)cc(OC)c3c(C)cc(=O)oc23)cc1 (stereo unspecified),0,0
CC(C)CNC(=O)C(=O)NCC1COC2(CCCC2)O1 (stereo unspecified),0,0
COc1ccc(N2COc3cc4c(cc3C2)OCO4)cc1,0,0
CC(C)C(=O)NC(c1cccs1)c1cc(Cl)c2cccnc2c1O (stereo unspecified),0,0
Cc1c(C)c2cc3c(-c4ccc(Cl)cc4)coc3cc2oc1=O,0,91
COc1cc(C=C2SC(=S)N(C(C(=O)O)C(C)C)C2=O)cc(OC)c1O (stereo unspecified),61.2,0
Cc1ccc(N2C=C(C#N)S(=O)(=O)c3ccc(F)cc32)cc1,0,0
Cc1cccc(C(=O)N2N=C(c3ccc(Cl)cc3)CC2(O)C(F)(F)F)c1 (stereo unspecified),89.0,0
O=C(NC(Nc1ccccc1)C(Cl)(Cl)Cl)c1ccc([N+](=O)[O-])cc1 (stereo unspecified),0,0
Cc1cc2[nH]c3c(c2cc1C)CC(NC(=O)C1CCCC1)CC3 (stereo unspecified),0,0
Cc1ccc(Cc2c(C)nc(C(C)C)nc2N2CCN(S(C)(=O)=O)CC2)cc1,0,0
COc1ccccc1-n1cnc2cc(NC(=O)c3cc(OC)c(OC)c(OC)c3)ccc21,0,0
O=C(Nc1nnc(-c2ccno2)o1)c1cccs1,81.5,0
SMILES,mHTT CaM bind,Pf apPOL block
COc1ccc(C2SCC(=O)N2CCc2ccc(OC)c(OC)c2)c(OC)c1 (stereo unspecified),0,0
Cc1cc(C)c(S(=O)(=O)N2CCCC(C)(C(=O)NCc3ccccc3)C2)c(C)c1 (stereo unspecified),59,0
CCC(=O)Nc1nc2ccccc2n1Cc1ccc(Cl)cc1,72,0
NC(=O)c1c(Nc2ccccc2Cl)sc(C(=O)c2ccccc2)c1N,86,0
Nc1nc(-c2ccc(OCc3ccc(Cl)c(Cl)c3)cc2)cs1,-,0
CCc1c(C)c(C#N)c2nc3ccccc3n2c1NCCC(C)C,0,0
CCc1ccc(CNC(=O)CC2CCN(C(=O)c3[nH]c(C)c(C)c3C)CC2)cc1,0,0
COC(=O)c1sccc1-c1ccc(C=NOCc2cc(F)cc3c2OCOC3)o1,-,0
Cc1ccc(C2CC(c3ccc(Br)cc3)n3ncnc3N2)cc1 (stereo unspecified),53,0
Cc1cc2c(cc1[N+](=O)[O-])OCCO2,-,0
CC(=O)NC(CCS(C)(=O)=O)C(=O)Nc1cccc(C(F)(F)F)c1 (stereo unspecified),0,0
COc1ccc2cc3cc(C(=O)Nc4ccc(C)c(F)c4)oc3nc2c1,0,0
COc1ccc(NC(=O)CCN2CCN(c3ccccc3)CC2)c(OC)c1,0,0
O=C(NC(Nc1cccc([N+](=O)[O-])c1)C(Cl)(Cl)Cl)c1ccccc1[N+](=O)[O-] (stereo unspecified),0,0
N#CC1=C(N)Oc2n[nH]c(-c3ccccn3)c2C1c1ccncc1 (stereo unspecified),53.0,0
COc1ccc(C2C=C(c3cccc(Br)c3)Nc3ncnn32)c(OC)c1 (stereo unspecified),0,0
O=C(O)C1Nc2cc(Cl)cc(Cl)c2C2C=CCC12 (stereo unspecified),99.0,0
CCOC(=O)C1CCCN(C(=O)C2CC(=O)N(c3cccc(F)c3)C2)C1 (stereo unspecified),0,0
